Reference: PubChem BioAssay AID1159580 (chemical genetic matrix, 2015)
Hit rate of the full screen: of about 5,500 compounds, about 2,000 (36%) were called active. Not shown: some 18% with an inconclusive outcome. Cut-off read from the data, not from the text of the source: active = normalized growth mostly below about 0.91 (no sharp cut-off); inconclusive = no clear call, values can overlap the other calls; inactive = mostly above about 0.92. The list shows a part of the results.

Assay: chemical genetic growth profiling, strain panel (AID 1159580);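 note: tested at 20 µM; growth read once vehicle control cultures reached saturation at 30 °C; 1 = growth at the plate median or of vehicle wells; lower values mean less growth of the strain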
Details: growth OD
[1] = S. cerevisiae deletion strains, locus YAR019C, strain CDC15, stronger effect = lower value
[2] = S. cerevisiae deletion strains, locus YBL105C, strain PKC1, stronger effect = lower value
[3] = S. cerevisiae deletion strains, locus YBR135W, strain CKS1, stronger effect = lower value
[4] = S. cerevisiae deletion strains, locus YBR136W, strain MEC1, stronger effect = lower value
[5] = S. cerevisiae deletion strains, locus YBR160W, strain CDC28, stronger effect = lower value
[6] = S. cerevisiae deletion strains, locus YDL017W, strain CDC7, stronger effect = lower value
[7] = S. cerevisiae deletion strains, locus YDL028C, strain MPS1, stronger effect = lower value
[8] = S. cerevisiae deletion strains, locus YDL101C, strain DUN1, stronger effect = lower value
[9] = S. cerevisiae deletion strains, locus YDL108W, strain KIN28, stronger effect = lower value
[10] = S. cerevisiae deletion strains, locus YDL132W, strain cdc53, stronger effect = lower value
[11] = S. cerevisiae deletion strains, locus YDL214C, strain PRR2, stronger effect = lower value
[12] = S. cerevisiae deletion strains, locus YDR052C, strain DBF4, stronger effect = lower value
[13] = S. cerevisiae deletion strains, locus YDR054C, strain cdc34, stronger effect = lower value
[14] = S. cerevisiae deletion strains, locus YDR226W, strain ADK1, stronger effect = lower value
[15] = S. cerevisiae deletion strains, locus YDR477W, strain SNF1, stronger effect = lower value
[16] = S. cerevisiae deletion strains, locus YER123W, strain YCK3, stronger effect = lower value
[17] = S. cerevisiae deletion strains, locus YER133W, strain GLC7, stronger effect = lower value
[18] = S. cerevisiae deletion strains, locus YFL009W, strain cdc4, stronger effect = lower value
[19] = S. cerevisiae deletion strains, locus YFL029C, strain CAK1, stronger effect = lower value
[20] = S. cerevisiae deletion strains, locus YFR003C, strain YPI1, stronger effect = lower value
[21] = S. cerevisiae deletion strains, locus YFR019W, strain FAB1, stronger effect = lower value
[22] = S. cerevisiae deletion strains, locus YFR028C, strain CDC14, stronger effect = lower value
[23] = S. cerevisiae deletion strains, locus YGR040W, strain KSS1, stronger effect = lower value
[24] = S. cerevisiae deletion strains, locus YGR052W, strain FMP48, stronger effect = lower value
[25] = S. cerevisiae deletion strains, locus YGR092W, strain DBF2, stronger effect = lower value
[26] = S. cerevisiae deletion strains, locus YHR030C, strain SLT2, stronger effect = lower value
[27] = S. cerevisiae deletion strains, locus YHR079C, strain IRE1, stronger effect = lower value
[28] = S. cerevisiae deletion strains, locus YHR082C, strain KSP1, stronger effect = lower value
[29] = S. cerevisiae deletion strains, locus YHR205W, strain SCH9, stronger effect = lower value
[30] = S. cerevisiae deletion strains, locus YIL147C, strain SLN1, stronger effect = lower value
[31] = S. cerevisiae deletion strains, locus YJL095W, strain BCK1, stronger effect = lower value
[32] = S. cerevisiae deletion strains, locus YJL128C, strain PBS2, stronger effect = lower value
[33] = S. cerevisiae deletion strains, locus YJL157C, strain FAR1, stronger effect = lower value
[34] = S. cerevisiae deletion strains, locus YJR016C, strain ILV3, stronger effect = lower value
[35] = S. cerevisiae deletion strains, locus YJR066W, strain TOR1 (second series), stronger effect = lower value
[36] = S. cerevisiae deletion strains, locus YJR066W, strain TOR1, stronger effect = lower value
[37] = S. cerevisiae deletion strains, locus YKL048C, strain ELM1, stronger effect = lower value
[38] = S. cerevisiae deletion strains, locus YKL067W, strain YNK1, stronger effect = lower value
[39] = S. cerevisiae deletion strains, locus YKL101W, strain HSL1, stronger effect = lower value
[40] = S. cerevisiae deletion strains, locus YKL193C, strain SDS22, stronger effect = lower value
[41] = S. cerevisiae deletion strains, locus YKL203C, strain TOR2, stronger effect = lower value
[42] = S. cerevisiae deletion strains, locus YLR113W, strain HOG1, stronger effect = lower value
[43] = S. cerevisiae deletion strains, locus YLR133W, strain CKI1, stronger effect = lower value
[44] = S. cerevisiae deletion strains, locus YLR403W, strain SFP1, stronger effect = lower value
[45] = S. cerevisiae deletion strains, locus YML070W, strain DAK1, stronger effect = lower value
[46] = S. cerevisiae deletion strains, locus YMR001C, strain CDC5, stronger effect = lower value
[47] = S. cerevisiae deletion strains, locus YMR205C, strain PFK2 (second series), stronger effect = lower value
[48] = S. cerevisiae deletion strains, locus YMR277W, strain FCP1, stronger effect = lower value
[49] = S. cerevisiae deletion strains, locus YNL006W, strain LST8, stronger effect = lower value
[50] = S. cerevisiae deletion strains, locus YNL020C, strain ARK1, stronger effect = lower value
[51] = S. cerevisiae deletion strains, locus YNL161W, strain CBK1, stronger effect = lower value
[52] = S. cerevisiae deletion strains, locus YNL183C, strain NPR1, stronger effect = lower value
[53] = S. cerevisiae deletion strains, locus YNL207W, strain RIO2, stronger effect = lower value
[54] = S. cerevisiae deletion strains, locus YNL222W, strain SSU72, stronger effect = lower value
[55] = S. cerevisiae deletion strains, locus YNL307C, strain MCK1 (second series), stronger effect = lower value
[56] = S. cerevisiae deletion strains, locus YOL078W, strain AVO1, stronger effect = lower value
[57] = S. cerevisiae deletion strains, locus YOL136C, strain PFK27, stronger effect = lower value
[58] = S. cerevisiae deletion strains, locus YOR061W, strain CKA2, stronger effect = lower value
[59] = S. cerevisiae deletion strains, locus YOR119C, strain RIO1, stronger effect = lower value
[60] = S. cerevisiae deletion strains, locus YOR231W, strain MKK1, stronger effect = lower value
[61] = S. cerevisiae deletion strains, locus YOR329C, strain SCD5, stronger effect = lower value
[62] = S. cerevisiae deletion strains, locus YPL031C, strain PHO85, stronger effect = lower value
[63] = S. cerevisiae deletion strains, locus YPL153C, strain RAD53, stronger effect = lower value
[64] = S. cerevisiae deletion strains, locus YPL204W, strain HRR25, stronger effect = lower value
[65] = S. cerevisiae deletion strains, locus YPL209C, strain IPL1, stronger effect = lower value
[66] = S. cerevisiae deletion strains, locus YPL256C, strain CLN2, stronger effect = lower value
[67] = S. cerevisiae deletion strains, locus YPR025C, strain CCL1, stronger effect = lower value
[68] = S. cerevisiae deletion strains, locus YPR106W, strain ISR1, stronger effect = lower value
[69] = S. cerevisiae deletion strains, locus YPR111W, strain DBF20, stronger effect = lower value
[70] = S. cerevisiae deletion strains, strain NNK1, stronger effect = lower value
[71] = S. cerevisiae deletion strains, strain TSCII, stronger effect = lower value
[72] = S. cerevisiae deletion strains, locus YDR150W, strain NUM1, stronger effect = lower value
[73] = S. cerevisiae deletion strains, locus YNL153C, strain GIM3, stronger effect = lower value
[74] = S. cerevisiae deletion strains, locus YPL055C, strain LGE1, stronger effect = lower value

Measured: normalized growth

O=C1/C(=C/c2ccccn2)CCc2ccccc21
inactive: [1] 0.923 | [2] 0.944 | [3] 0.95 | [4] 0.929 | [5] 0.957 | [6] 0.954 | [7] 0.94 | [8] 0.948 | [9] 0.936 | [10] 0.936 | [11] 0.927 | [12] 0.96 | [13] 0.937 | [14] 0.948 | [15] 0.897 | [16] 0.814 | [17] 0.897 | [18] 0.929 | [19] 0.912 | [20] 0.954 | [21] 0.951 | [22] 0.935 | [23] 0.837 | [24] 0.919 | [25] 0.813 | [26] 0.88 | [27] 0.869 | [28] 0.921 | [29] 0.878 | [30] 0.939 | [31] 0.863 | [32] 0.937 | [33] 0.939 | [34] 0.94 | [35] 0.633 | [36] 0.855 | [37] 0.952 | [38] 0.928 | [39] 0.922 | [40] 0.937 | [41] 0.912 | [43] 0.935 | [44] 0.869 | [45] 0.896 | [46] 0.944 | [47] 0.948 | [48] 0.939 | [49] 0.967 | [50] 0.948 | [51] 0.941 | [52] 0.84 | [53] 0.943 | [54] 0.942 | [55] 0.913 | [56] 0.935 | [57] 0.919 | [58] 0.934 | [59] 0.91 | [60] 0.875 | [61] 0.948 | [62] 0.874 | [63] 0.883 | [64] 0.862 | [65] 0.944 | [66] 0.861 | [67] 0.945 | [68] 0.96 | [69] 0.955 | [70] 0.967 | [71] 0.93
active: [42] 0.742

Oc1ccc(-c2nc(-c3ccc(F)cc3)c(-c3ccncc3)[nH]2)cc1
inactive: S. cerevisiae deletion strains, locus YAL040C, strain CLN3, stronger effect = lower value 0.975 | S. cerevisiae deletion strains, locus YCL061C, strain MRC1 (second series), stronger effect = lower value 1.01 | [72] 1 | S. cerevisiae deletion strains, locus YER002W, strain NOP16, stronger effect = lower value 1 | S. cerevisiae deletion strains, locus YMR307W, strain GAS1, stronger effect = lower value 1.02 | [73] 0.999 | S. cerevisiae deletion strains, locus YNL175C, strain NOP13, stronger effect = lower value 1.03 | S. cerevisiae deletion strains, locus YNL197C, strain WHI3, stronger effect = lower value 1.02 | S. cerevisiae deletion strains, locus YNL224C, strain SQS1, stronger effect = lower value 1.02 | S. cerevisiae deletion strains, locus YOR083W, strain WHI5 (second series), stronger effect = lower value 1.03 | [74] 1.02

O=S(=O)(Oc1cc(Cl)cc(Cl)c1)c1cccc(S(=O)(=O)Oc2cc(Cl)cc(Cl)c2)c1
inactive: S. cerevisiae deletion strains, locus YAL013W, strain DEP1, stronger effect = lower value 1.01 | S. cerevisiae deletion strains, locus YBR229C, strain ROT2, stronger effect = lower value 1.01 | S. cerevisiae deletion strains, locus YCL061C, strain MRC1, stronger effect = lower value 1.01 | [8] 1.01 | S. cerevisiae deletion strains, locus YDL134C, strain PPH21, stronger effect = lower value 1.01 | [72] 1 | S. cerevisiae deletion strains, locus YEL061C, strain CIN8, stronger effect = lower value 1.01 | S. cerevisiae deletion strains, locus YGR078C, strain PAC10, stronger effect = lower value 1.02 | [26] 1.04 | S. cerevisiae deletion strains, locus YHR087W, strain rtc3, stronger effect = lower value 0.996 | S. cerevisiae deletion strains, locus YJR043C, strain POL32, stronger effect = lower value 1 | S. cerevisiae deletion strains, locus YJR075W, strain HOC1, stronger effect = lower value 0.988 | S. cerevisiae deletion strains, locus YLR039C, strain RIC1, stronger effect = lower value 1.1 | S. cerevisiae deletion strains, locus YLR058C, strain SHM2 (second series), stronger effect = lower value 0.998 | S. cerevisiae deletion strains, locus YLR085C, strain ARP6, stronger effect = lower value 1.06 | S. cerevisiae deletion strains, locus YLR262C, strain YPT6, stronger effect = lower value 1.02 | S. cerevisiae deletion strains, locus YML094W, strain GIM5, stronger effect = lower value 1.01 | S. cerevisiae deletion strains, locus YMR219W, strain ESC1, stronger effect = lower value 0.998 | S. cerevisiae deletion strains, locus YMR263W, strain SAP30, stronger effect = lower value 0.992 | [73] 1.01 | S. cerevisiae deletion strains, locus YNL298W, strain CLA4 (second series), stronger effect = lower value 1.07 | S. cerevisiae deletion strains, locus YNL322C, strain KRE1, stronger effect = lower value 1.01 | S. cerevisiae deletion strains, locus YNR030W, strain Alg12, stronger effect = lower value 1.01 | S. cerevisiae deletion strains, locus YOL006C, strain TOP1, stronger effect = lower value 1.06 | [74] 1.01 | S. cerevisiae deletion strains, locus YPL241C, strain CIN2, stronger effect = lower value 1.03 | S. cerevisiae deletion strains, locus YPR135W, strain CTF4, stronger effect = lower value 1.01 | S. cerevisiae strains, strain wild type, stronger effect = lower value 1.04

O=S(=O)(CS(=O)(=O)Oc1ccc(Cl)c(Cl)c1)Oc1ccc(Cl)c(Cl)c1
inactive: [1] 0.95 | [2] 0.944 | [3] 0.947 | [4] 0.946 | [5] 0.946 | [6] 0.937 | [7] 0.946 | [8] 0.971 | [9] 0.937 | [10] 0.968 | [11] 0.986 | [12] 0.937 | [13] 0.932 | [14] 0.913 | [15] 0.966 | [16] 0.989 | [17] 0.969 | [18] 0.931 | [19] 0.95 | [20] 0.944 | [21] 0.946 | [22] 0.97 | [23] 0.983 | [24] 1.02 | [25] 0.905 | [27] 0.918 | [28] 1.03 | [29] 0.756 | [30] 0.943 | [31] 0.935 | [32] 0.969 | [33] 0.959 | [34] 0.951 | [35] 0.994 | [36] 1.03 | [37] 0.963 | [38] 0.983 | [39] 0.981 | [40] 0.944 | [41] 1.05 | [42] 0.962 | [43] 0.961 | [44] 0.823 | [45] 0.991 | [46] 0.94 | [47] 0.972 | [48] 0.949 | [49] 0.967 | [50] 0.955 | [51] 0.949 | [52] 1.09 | [53] 0.941 | [54] 0.955 | [55] 0.961 | [56] 0.946 | [57] 0.949 | [58] 0.984 | [59] 1.05 | [60] 1.07 | [61] 0.951 | [62] 0.948 | [63] 0.974 | [64] 0.945 | [65] 0.949 | [66] 0.945 | [67] 0.956 | [68] 0.942 | [69] 0.938 | [70] 0.956 | [71] 0.945
active: [26] 0.85
